Screening results from PubChem.
In the library only some 17% were active in any assay of this set; here they are far more common.
DT40 TDP1 no CPT: qHTS for Inhibitors of human tyrosyl-DNA phosphodiesterase 1 (TDP1): qHTS in cells in absence of CPT | DT40 Tdp1-/- hTDP1 cells, no CPT, ATP luminescence, 48 h | Potency, µM (top dose mostly 46.2 µM), for inactives: at the top dose activity change, negative = growth inhibition, actives largely listed as inhibitors | 15% of 420,000 active | AID 686978, 2013; note: % is set by controls: 0 for no effect and ±100 for the full control effect; nearly all actives have a fitted effect of over 55% in size
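Chicken DT40 Tdp1-/- cells complemented with human TDP1, screened without camptothecin (DMSO vehicle only), 400 cells/well. Compounds pin-transferred, cells incubated at 37 °C for at least 48 hr. Growth read as ATP-dependent luminescence (CellTiter-Glo, 30 min at RT).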
HepG2 tox: counter-screen for TGF-b inhibitors: cytotoxicity in HepG2 cells; HepG2 CAGA-GFP viability, ATP luminescence, 18 h; Potency, µM (series often up to 46.1 µM), without a hit: top-dose activity change, negative = cytotoxicity, hits mostly cytotoxic; 0.76% of 410,000 active
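CellTiter-Glo luminescence gave cytotoxicity after 18 hours at 37 degrees C. The cells were HepG2 CAGA-GFP in 1% FBS DMEM, stimulated with 500 pg/mL TGF-beta after compound addition. %Activity was normalised to no-cell wells (complete cell-killing) and DMSO (no toxicity), and curves were fitted and classified.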
TDP1 cell CPT: growth inhibition of DT40 Tdp1-/-;hTDP1 cells with camptothecin (screen for TDP1 inhibitors) | Potency, µM (doses to about 46.2 µM), for inactives: at the top dose activity change, negative = growth inhibition, usual class: inhibitors | 12% of 420,000 active | chicken DT40 Tdp1-/-;hTDP1 cells + 20 nM CPT, ATP luminescence, 48 h | AID 686979; note: % is set by controls: 0 for no effect and ±100 for the full control effect; nearly all actives have a fitted effect of over 55% in size
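Chicken DT40 Tdp1-/- cells complemented with human TDP1, 400 cells/well, exposed to compounds plus 20 nM camptothecin for at least 48 h at 37 C; viability read as ATP content by CellTiter-Glo luminescence.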
ATXN2 expr inh: inhibitors of ATXN2 expression; HEK-293 ATXN2-luciferase reporter, luminescence, 24 h; Potency, µM (series often up to 57 µM), for inactives: at the highest dose activity change, negative = inhibition, most hits filed as inhibitors; 0.72% of 360,000 active; note: % is set by controls: 0 for no effect and ±100 for the full control effect; nearly all actives have a fitted effect of over 55% in size
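ATXN2-luciferase reporter cells (luciferase flanked by upstream and downstream ATXN2 gene portions) were treated 24 h at 37 °C with compounds at up to 57 uM. SteadyGlo luminescence gave expression; GF-AFC fluorescence gave viability.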
S2 tox: viability counter-screen for ATXN expression inhibitors | S2 cells (HEK-293 line with an ATXN2-luciferase reporter) viability, CellTiter-Fluor protease fluorescence, 24 h | Potency, µM (series often up to 56.7 µM), most hits filed as cytotoxic | 0.49% of 400,000 active | AID 651635; note: nearly all actives have a fitted effect of over 40% in size
TGFb SMAD3 inh: blocks TGF-b signaling | Potency, µM (top dose mostly 46.1 µM), for inactives: at the top dose activity, negative = inhibition, actives largely listed as inhibitors | HepG2 CAGA-GFP TGF-b/SMAD3 reporter, GFP fluorescence, 18 h; TGF-beta stimulated, 500 pg/mL final | 1.2% of 410,000 active | AID 588855; note: % is set by controls: 0 for no effect and ±100 for the full control effect; nearly all actives have a fitted effect of over 65% in size
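GFP signal (ex488/em500-530) from TGF-beta-stimulated HEPG2 CAGA-GFP cells, 500 pg/mL final, 18 h at 37 degrees C in DMEM plus 1% FBS, normalized to unstimulated and DMSO-stimulated controls.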
The depositor's hits bear a star. Calls come from the whole dose curve; as a rule, active = well fitted curve in the direction sought with a large enough effect; inconclusive = small, poorly fitted or top-dose-only effect, or another doubt; inactive = no such curve, though single readings can be large; an effect the other way counts as inactive or inconclusive. Potency is the fitted concentration of half-maximal effect.

Screening CCOc1ccc(C2CC(c3ccc(OC)c(OC)c3)n3nc(N)nc3N2)cc1 (stereo unspecified) returned DT40 TDP1 no CPT -24%, HepG2 tox -5%, TDP1 cell CPT -22%, ATXN2 expr inh 1%, S2 tox inactive and TGFb SMAD3 inh 8%.
Screening CCOC(=O)N1CCN(S(=O)(=O)c2ccc(OCC)cc2)CC1 returned DT40 TDP1 no CPT -27%, HepG2 tox -8%, TDP1 cell CPT inconclusive, ATXN2 expr inh 3%, S2 tox inactive and TGFb SMAD3 inh 1%.
Screening COc1cccc(-n2c(SCC(N)=O)nc3c([nH]c4ccccc43)c2=O)c1 returned DT40 TDP1 no CPT 16µM*, HepG2 tox -19%, TDP1 cell CPT 18µM*, ATXN2 expr inh -17%, S2 tox inconclusive and TGFb SMAD3 inh -3%.
For O=C1c2ccccc2[C@@H]2C[C@@H](O)[C@H](Nc3cccc4ccccc34)CCN12 the results were DT40 TDP1 no CPT 16µM*, HepG2 tox -18%, TDP1 cell CPT inconclusive, ATXN2 expr inh -7%, S2 tox inactive and TGFb SMAD3 inh inconclusive.
Cc1ccccc1NC(=O)/C=C/c1ccc([N+](=O)[O-])s1 was read as DT40 TDP1 no CPT 0.82µM*, HepG2 tox 7.9µM*, TDP1 cell CPT 0.92µM*, ATXN2 expr inh 10µM*, S2 tox 10µM* and TGFb SMAD3 inh 7.1µM*.
`O=C(O)CSc1nc2ccccc2s1` gave DT40 TDP1 no CPT 16%, HepG2 tox 31%, TDP1 cell CPT 14%, S2 tox inactive and TGFb SMAD3 inh 2%.
For CCN(CC)CCNC(=O)c1ccc(Cn2c(SCc3ccccc3)nc3cccnc32)cc1 the results were DT40 TDP1 no CPT -26%, HepG2 tox -49%, TDP1 cell CPT -23%, ATXN2 expr inh -6%, S2 tox inconclusive and TGFb SMAD3 inh -4%.
`CCOc1ccc(NC(=O)Cn2c(=O)cc(C)c3c(C)nn(-c4cccc(Cl)c4C)c32)cc1` gave DT40 TDP1 no CPT 13µM*, HepG2 tox -3%, TDP1 cell CPT 26µM*, ATXN2 expr inh 3%, S2 tox inactive and TGFb SMAD3 inh -1%.
Screening COc1ccccc1OCC(=O)NNC(=O)c1ccc(F)c(S(=O)(=O)N2CCOCC2)c1 returned DT40 TDP1 no CPT -14%, HepG2 tox 2%, TDP1 cell CPT -13%, ATXN2 expr inh -8%, S2 tox inactive and TGFb SMAD3 inh -2%.
Screening COc1ccc(-c2csc(C(O)c3ccc(F)c(OC)c3)n2)cc1 (stereo unspecified) returned DT40 TDP1 no CPT 15µM*, HepG2 tox -6%, TDP1 cell CPT 13µM*, ATXN2 expr inh -7%, S2 tox inactive and TGFb SMAD3 inh 7%.
For CCC(=O)N(C1=C(NC)C(=O)c2ccccc2C1=O)C(C)C the results were DT40 TDP1 no CPT 1.6µM*, HepG2 tox -71%, TDP1 cell CPT 2.1µM*, S2 tox inconclusive and TGFb SMAD3 inh inconclusive.
Screening Cc1cn(C2CCCO2)c(=O)nc1N (stereo unspecified) returned DT40 TDP1 no CPT -19%, HepG2 tox 3%, TDP1 cell CPT inconclusive, ATXN2 expr inh -18%, S2 tox inactive and TGFb SMAD3 inh 10%.
